Laboratory results: PubChem BioAssay AID1159580 (chemical genetic matrix, 2015)
The campaign covered roughly 5,500 compounds. About 2,000 (36%) were called active. Not shown: some 18% with an inconclusive outcome. Cut-off read from the data, not from the text of the source: active = normalized growth mostly below about 0.91 (no sharp cut-off); inconclusive = no clear call, values can overlap the other calls; inactive = mostly above about 0.92. This is one part of the list.

Assay: chemical genetic growth profiling, strain panel (AID 1159580);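 note: tested at 20 µM; growth read once vehicle control cultures reached saturation at 30 °C; 1 = growth at the plate median or of vehicle wells; lower values mean less growth of the strain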
Settings: S. cerevisiae deletion strains, growth OD

Measured: normalized growth

CC12CCC3C(CCC4(O)CC(O)CCC34/C=N/NC(N)=O)C1(O)CCC2C1=CC(=O)OC1 (stereo not given)
inactive: locus YBR021W, strain FUR4, hits give low values 1.05 | locus YBR229C, strain ROT2, hits give low values 1.02 | locus YCL029C, strain bik1, hits give low values 0.999 | locus YDL035C, strain GPR1, hits give low values 1.05 | locus YDL074C, strain BRE1, hits give low values 1.05 | locus YDL101C, strain DUN1, hits give low values 1.01 | locus YDL185W, strain tfp1, hits give low values 0.998 | locus YDL192W, strain arf1, hits give low values 1.01 | locus YDR101C, strain arx1, hits give low values 1.01 | locus YDR162C, strain NBP2, hits give low values 1.02 | locus YDR318W, strain mcm21, hits give low values 0.985 | locus YDR388W, hits give low values 0.985 | locus YDR502C, strain sam2, hits give low values 0.974 | locus YER110C, hits give low values 0.963 | locus YER155C, strain BEM2, hits give low values 1 | locus YER167W, strain BCK2, hits give low values 1.02 | locus YGL078C, strain dbp3, hits give low values 0.983 | locus YGL086W, strain mad1, hits give low values 0.991 | locus YGL248W, strain PDE1, hits give low values 1 | locus YGR078C, strain PAC10, hits give low values 0.991 | locus YGR135W, strain pre9, hits give low values 0.957 | locus YGR252W, strain gcn5, hits give low values 0.98 | locus YHR030C, strain SLT2, hits give low values 1.01 | locus YHR079C, strain IRE1 (second series), hits give low values 0.988 | locus YHR094C, strain hxt1, hits give low values 0.979 | locus YHR129C, strain ARP1, hits give low values 1.01 | locus YHR200W, strain rpn10, hits give low values 0.994 | locus YIL066C, strain RNR3, hits give low values 1.04 | locus YIL073C, strain SPO22, hits give low values 1.01 | locus YIL125W, strain kgd1, hits give low values 0.992 | locus YIR030C, strain dcg1, hits give low values 0.994 | locus YJL095W, strain BCK1, hits give low values 1 | locus YJL134W, strain LCB3, hits give low values 1.01 | locus YJL168C, strain set2, hits give low values 0.991 | locus YJL187C, strain SWE1 (second series), hits give low values 0.999 | locus YKL009W, strain mrt4, hits give low values 1.03 | locus YKL068W, hits give low values 0.987 | locus YKL085W, strain MDH1 (second series), hits give low values 0.994 | locus YKL085W, strain MDH1, hits give low values 0.994 | locus YKR001C, strain vps1, hits give low values 0.996 | locus YLR039C, strain RIC1, hits give low values 1.06 | locus YLR058C, strain SHM2, hits give low values 1.02 | locus YLR102C, strain apc9, hits give low values 0.985 | locus YLR262C, strain YPT6, hits give low values 1.05 | locus YLR268W, strain sec22, hits give low values 1.02 | locus YLR371W, strain rom2, hits give low values 0.994 | locus YLR418C, strain cdc73, hits give low values 0.975 | locus YML016C, strain PPZ1, hits give low values 1.02 | locus YML032C, strain rad52, hits give low values 1 | locus YML124C, strain tub3, hits give low values 0.986 | locus YMR078C, strain ctf18, hits give low values 0.981 | locus YMR223W, strain ubp8, hits give low values 0.975 | locus YMR307W, strain GAS1, hits give low values 1.08 | locus YNL067W, strain RPL9B, hits give low values 0.986 | locus YNL153C, strain GIM3, hits give low values 0.991 | locus YNL233W, strain BNI4, hits give low values 0.987 | locus YNL250W, strain rad50, hits give low values 0.985 | locus YNL271C, strain bni1, hits give low values 0.994 | locus YNL298W, strain CLA4, hits give low values 0.983 | locus YNL307C, strain MCK1, hits give low values 0.986 | locus YNR052C, strain pop2, hits give low values 0.98 | locus YOL012C, strain htz1 1.29 | locus YOL147C, strain pex11, hits give low values 0.986 | locus YOR061W, strain CKA2, hits give low values 1.04 | locus YOR069W, strain VPS5, hits give low values 1 | locus YOR136W, strain idh2, hits give low values 0.98 | locus YOR144C, strain elg1, hits give low values 0.989 | locus YOR184W, strain ser1, hits give low values 1.03 | locus YOR316C, strain cot1, hits give low values 0.987 | locus YPL241C, strain CIN2, hits give low values 1.01 | locus YPR119W, strain clb2, hits give low values 0.983 | locus YPR141C, strain kar3, hits give low values 0.994 | locus YPR163C, strain tif3, hits give low values 0.989 | locus YPR167C, strain met16, hits give low values 0.978 | strain wtn01, hits give low values 1.01
